A short description of experiment [1]: qHTS assay to identify small molecule antagonists of the estrogen related receptor (ERR) signaling pathway - cell viability counter screen (AID 1224818). Also: potency is read from the fitted curve at half-maximal effect.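 Also: viability measured after 17.5 h of compound exposure.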 An outline of the steps: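 In the same ERR cell assay, compound-treated wells (17.5 h, 37 C) were multiplexed with a fluorogenic viability reagent, CellTiter-Fluor, read after 30 min to flag cytotoxic substances.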
For orientation: qHTS replaces the single test concentration by a dilution series.

A short description of experiment [2]: qHTS assay to identify small molecule antagonists of the estrogen related receptor (ERR) signaling pathway (AID 1224819;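 also: luminescence from an ERR-driven luciferase reporter measured with One-Glo reagent; series mostly up to about 46 µM; nearly all actives have a fitted effect of over 50% in size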). An outline of the steps:
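qHTS in ERR cells, 2,000/well, 1536 format. Cpd (DMSO) added after 6 h settle, 18 h 37 C. One-Glo luminescence, 30 min RT.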

Experiment [3] concerns estrogen-related receptor alpha (ERRalpha) with PGC-1alpha coactivator, human. The experiment in a line: qHTS assay to identify small molecule antagonists of the estrogen related receptor signaling pathway with the pleiotropic PPARgamma coactivator (PGC) (AID 1224821; calls by dose curve; also: nearly all actives have a fitted effect of over 50% in size; also: potency is read from the fitted curve at half-maximal effect). An outline of the steps:
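Cells engineered for PGC/ERR signalling (line from NTP) were plated 6 h at 37 C/5% CO2, then exposed to DMSO-dissolved compound for 18 h at 37 C. Luciferase activity was read by One-Glo luminescence after 30 min at room temperature.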

The nature of experiment [4]: qHTS assay to identify small molecule antagonists of the estrogen related receptor signaling pathway with the pleiotropic PPARgamma coactivator (PGC) cell viability counter screen (AID 1224822; also: potency is read from the fitted curve at half-maximal effect). An outline of the steps: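 Compounds in DMSO, with positive and negative controls, were applied to PGC/ERR cells (2,000/well) and left 17.5 h at 37 C before CellTiter-Fluor detection.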

The nature of experiment [5]: qHTS assay to identify small molecule agonists of the estrogen related receptor signaling pathway with the pleiotropic PPARgamma coactivator (PGC) (AID 1224823). Also: potency is read from the fitted curve at half-maximal effect. An outline of the steps:
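PGC/ERR reporter cells were seeded, rested 6 h at 37 C/5% CO2, then exposed to compounds in DMSO by pin transfer for 18 h at 37 C. Luciferase activity was read as luminescence after One-Glo reagent and 30 min at room temperature.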

The nature of experiment [6]: qHTS assay to identify small molecule agonists of the estrogen related receptor (ERR) signaling pathway (AID 1224820). In outline:
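ERR reporter cells (NTP line) plated 2,000/well, incubated 6 h at 37 C/5% CO2, then pinned with compounds in DMSO and held 18 h at 37 C. One-Glo added; luminescence read after 30 min at room temperature.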

SMILES strings stand for the structures. Inconclusive results are not listed. Active and inactive are the calls of the source. Unless noted, calls follow the shape of the dose curve; as a rule, active = well fitted curve in the direction sought with a large enough effect in the repeat runs; inconclusive = weak or mixed curves; inactive = no such curve, though single readings can be large; an effect the other way counts as inactive or inconclusive.

`C[C@H](Cc1ccccc1)Nc1ncnc2c1ncn2[C@@H]1O[C@H](CO)C(O)[C@H]1O` (stereo not given in full): the Potency result in experiment [1], in experiment [2], in experiment [3] and in experiment [4] was “inactive” in each case. In experiment [5], the Potency is 10.2 µM (active).

Turning to `CC(=O)O[C@H]1Cc2ccccc2N(C(N)=O)c2ccccc21`, the Potency entry in experiment [1], in experiment [2], in experiment [3], in experiment [4] and in experiment [5] was “inactive” in each case.

As to `CCCCS(=N)(=O)CC[C@H](N)C(=O)O` (stereo not given in full), the Potency result in experiment [1], in experiment [2], in experiment [3], in experiment [4] and in experiment [5] was “inactive” in each case.

As to `C[C@@H](N)C1CCC(C(=O)Nc2ccncc2)CC1` (stereo not given in full), the Potency result in experiment [1], in experiment [6], in experiment [4] and in experiment [5] was “inactive” each time. Moreover, the Potency in experiment [3] is 14.4 µM (active).

With `CC#CCOC(=O)c1c(C)nc2sc3c(c2c1N)CCC(O)C3` (stereo not given), the Potency entry in experiment [1], in experiment [6], in experiment [3], in experiment [4] and in experiment [5] was “inactive” each time.

As for `Fc1ccc(CN(C2=NCCN2)c2c(Cl)cccc2Cl)cc1`, the Potency entry in experiment [1], in experiment [6], in experiment [3], in experiment [4] and in experiment [5] was “inactive” in each case.

Turning to `COc1ccccc1N1CCN(CCN(C(=O)c2ccc(F)cc2)c2ccccn2)CC1`, the Potency result in experiment [1], in experiment [6], in experiment [3], in experiment [4] and in experiment [5] was “inactive” throughout.

On to `CC[n+]1c(/C=C/C=C2/N(C)c3ccccc3C2(C)C)sc2ccccc21`, for which the Potency in experiment [1] was 9.08 µM (active); in experiment [3], 0.492 µM (active); in experiment [4], 3.9 µM (active). For the same compound, the Potency entry in experiment [6] and in experiment [5] was “inactive” throughout.

Consider `COc1ccccc1N1CCN(CCN2C(=O)CC3(CCCC3)CC2=O)CC1`, for which the Potency entry in experiment [1], in experiment [6], in experiment [3], in experiment [4] and in experiment [5] was “inactive” throughout.

For `O=C(Nc1nc2ccccc2n1CCN1CCOCC1)c1cccc([N+](=O)[O-])c1`, the Potency result in experiment [1], in experiment [6], in experiment [3], in experiment [4] and in experiment [5] was “inactive” each time.

For the compound `Cc1ccc2c(c1)C(N1CCN(C)CC1)=Nc1cccnc1N2`, the Potency entry in experiment [1], in experiment [6], in experiment [3], in experiment [4] and in experiment [5] was “inactive” in each case.

The values above are taken from PubChem BioAssay (Tox21).
